These results are taken from PubChem BioAssay AID1578 (Sanford-Burnham Center for Chemical Genomics, 2009).

SMILES strings stand for the structures. Out of some 290,000 compounds screened, about 3,000 (1%) were called active. The full list was thinned out, with actives kept by preference. Values without a mark were called inactive. Cut-off read from the data, not from the text of the source: active = inhibition mostly above about 36% (no sharp cut-off); inactive = mostly below about 34%.

The assay is described as follows: inhibition of NOD1-driven NF-kB reporter – cell-based, luminescence, uHTS, primary screen (AID 1578).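 Note: HEK-293T reporter cells stimulated with the NOD1 agonist gamma-tri-DAP.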 As to conditions: NOD1-driven NF-kB luciferase reporter cells, at 4 µM, active compounds read high. A general note: In a reporter assay the amount or activity of a reporter protein is the signal.
Turning to `N#CC(c1nc2ccccc2nc1N1CCCC1)S(=O)(=O)c1ccccc1` (configuration not stated), the inhibition (commonly the change of the read-out against control, counted positive when it falls) was 10.2%. In the case of `Fc1ccc(Sc2ccccc2CNC2=NCCN2)cc1` it was -4.9%. Turning to `COc1ccc(-c2cc(C3CC3)nc3sc(C#N)c(N)c23)cc1`, the inhibition was 7.9%. The same measure for `CCCCc1nc2ccc(S(=O)(=O)O)cc2[nH]1`: 7.8%; for `O=C(CSc1nc2ccccc2s1)c1ccc(O)cc1O`: 0.6%; for `Cc1c(C)c2ccc(OCC(=O)NC(Cc3ccc(Cl)cc3)C(=O)O)cc2oc1=O` (configuration not stated): -25%. In the case of `Cc1cccc(/N=C/c2c(C)[nH]n(-c3ccccc3)c2=O)n1` it was -8.3%; in that of `COC(=O)c1ccc2nc(NC(=O)C(C)(C)C)sc2c1`, 35.8%. As to `COc1ccc(Sc2ccc(/C=C3\C(=O)NN(c4ccccc4)C3=O)o2)cc1`, the inhibition was -2.5%.

On to `Cc1ccc(S(=O)(=O)NC(C)(C)CSc2nnc(N)s2)cc1`, for which the inhibition is -25.5%. The same measure for `O=C(Nc1ccccn1)c1ccc(Br)c(S(=O)(=O)N2CCCCC2)c1`: -25.4%; for `O=C(NC1CCCC1)c1cc(COc2ccc3ncccc3c2)on1`: 26.8%.

In the case of `COc1ccc2ccccc2c1/C=N\NC(=O)c1ccc(C)s1`, the inhibition was -3.2%. In the case of `COc1ccc(C(=O)Nc2sc3c(c2C(=O)O)CC(C)(C)OC3)cc1` it was -23.2%; in that of `Cc1ccc(C(NC(=O)N2CCOCC2)=C(Cl)Cl)cc1F`, 32.1%; in that of `COc1cccc(C(=O)Nc2ccc(Cl)c(C(F)(F)F)c2)c1`, -30.7%. The same measure for `CCC(=O)N1CCN(c2nc(-c3ccc(Cl)cc3)cs2)CC1`: -12.7%.

Regarding `CC(C)(C)c1cc(NC(=O)Nc2ccc(Br)cc2Cl)no1`, the inhibition was -19.7%. On to `CCn1cc(C(=O)OCC(=O)c2cc(C)n(-c3ccccc3F)c2C)c(=O)c2ccc(C)nc21`, for which the inhibition is 10.8%. In the case of `CCc1ccccc1NC(=O)Nc1cccn(Cc2ccccc2F)c1=O` it was -23.3%; in that of `CCOC(=O)CNC(=O)C(CC(N)=O)NC(=O)OC(C)(C)C` (configuration not stated), -7.6%. The same measure for `COc1ccc(Cl)cc1NC(=O)CCc1nnc2ccc(N3CCN(C)CC3)nn12`: 58% (active); for `COc1ccc(-c2cnc(N)nc2-c2ccc(OCc3ccccc3)cc2O)cc1`: -0.9%; for `CS(=O)(=O)N1CCN(c2ccccc2NC(=O)c2ccc(-c3ccc(Br)cc3)o2)CC1`: -21.7%.

Regarding `CC1Cc2cc(S(=O)(=O)NCc3ccccc3)ccc2N1C(=O)C1CC1` (configuration not stated), the inhibition was -4.7%. The same measure for `CCc1ccc(CNC(=O)c2ccc(NC(=O)C3=CSCCO3)cc2)cc1`: -44.5%; for `O=C1CSc2ccc(C(=O)N3CCN(c4ccccn4)CC3)cc2N1`: 0.1%. Regarding `N#C/C(=C\c1ccc([N+](=O)[O-])o1)c1nc2ccccc2[nH]1`, the inhibition is 96.8% (active). With `CC(=O)Nc1cc2c(ccc3ccccc32)oc1=O`, the inhibition is -21.7%. In the case of `COc1ccc2c(C)cc(SC3CCOC3=O)nc2c1` (configuration not stated) it was -1.1%; in that of `CC(Cl)C(=O)N1c2ccccc2CCc2ccccc21` (configuration not stated), 19.8%. In the case of `Cc1nc(-c2ccc(NC(=O)c3ccco3)cc2)cs1` it was 54.6% (active). With `Cc1ccc(-n2c(-c3ccccc3)c[n+]3c2CCC3)cc1`, the inhibition was 9.5%. On to `CCOCCCNC(=S)Nc1ccc2nc(N3CCOCC3)cc(C)c2c1`, for which the inhibition was -4%. In the case of `COCCc1nnc(NC(=O)C23CC4CC(CC(C4)C2)C3)s1` it was -34.2%; in that of `CC(C)(CO)N=Cc1c(O)[nH]c2ccccc12`, -14.8%; in that of `CC(=O)Nc1ccc(S(=O)(=O)NCc2ccc(C)cc2)cc1`, 2.4%. `O=S(=O)(Nc1cccc(S(=O)(=O)N2CCCCCC2)c1)c1ccccc1`: the inhibition is -11.7%. As for `COc1cccc(OCC(O)CNC(C)c2ccccc2)c1` (configuration not stated), the inhibition is -39.9%. The same measure for `CCOC(=O)c1ccc2ncc(C(=O)OCC)c(Nc3ccc(N4CCOCC4)cc3)c2c1`: 107% (active); for `CCCSc1nnc(NC(=O)c2nc(SC)ncc2Cl)s1`: -10.4%; for `O=C(Nc1sc2c(c1C(=O)O)CCC2)c1ccccc1Cl`: 17.5%. With `CC(C)C[C@H](NC(=O)c1nc[nH]c1C(=O)NCc1ccccc1)C(=O)OC(C)(C)C`, the inhibition is -11.1%. With `CCC(=O)c1cccc2c1N=CC1=C(CC(C)(C)CC1=O)N2`, the inhibition is -20.6%.

Consider `O=C(Nc1ccccc1C(=O)Nc1cccnc1)c1ccccc1`, for which the inhibition is -11.8%. The same measure for `CC1(C)CC(N2CCCC2)=CC(=[N+]2CCCC2)C1`: 27.8%; for `COc1ccc(OC)c(/C=N\NC(=O)c2ccc(-c3ccccc3)cc2)c1`: -32%.

With `CN(C[C@H](CC1CCCCC1)N(C[C@H](Cc1ccccc1)N(CCc1ccccc1)N=O)N=O)N=O`, the inhibition is -18.5%. The same measure for `Cc1nn(-c2ccccc2)nc1C(=O)Nc1nnc(C(F)(F)F)s1`: 54.4% (active); for `COc1ccc2c(CSc3nnc(-c4cccnc4)n3-c3ccccc3F)cc(=O)oc2c1`: -12.1%; for `COc1ccccc1CNc1nc(C)c(C(C)=O)s1`: 12.6%. The same measure for `OCCN1CCN(c2nc(-c3ccccc3)c3cc(Br)ccc3n2)CC1`: -12.3%; for `COc1ccccc1NC(=O)C(CCS(C)(=O)=O)N1C(=O)c2ccccc2C1=O` (configuration not stated): -3.2%. Consider `O=C1CCc2cc(S(=O)(=O)N3CCC(C(=O)NCc4ccccn4)CC3)ccc2N1`, for which the inhibition is -15.8%. In the case of `O=C(Nc1cccc(-c2cnc3ccccc3n2)c1)c1ccccc1` it was -0.8%; in that of `O=C(/C(=N\Nc1ccc(Br)cc1)Sc1nnnn1-c1ccccc1)c1ccccc1`, -15%; in that of `CC(=O)N1N=C(N)SC1c1cccc([N+](=O)[O-])c1` (configuration not stated), -38.8%.

As to `O=S(=O)(Nc1cccc(-c2cn3cccnc3n2)c1)c1ccccc1`, the inhibition was 36.4%. Take `COc1cc(/C=C2\CC/C(=C\c3cc(OC)c(OC)c(OC)c3)C2=O)cc(OC)c1OC`: the inhibition was 23%.

For the molecule `CC(=O)c1ccc(N2CCN(C(=O)C(=O)c3cn(CC(=O)N4CCCCCC4)c4ccccc34)CC2)cc1`, the inhibition was -25.9%. Take `CCC(=O)N1CCc2cc(S(=O)(=O)NCCC(=O)N3CCN(c4ccccc4)CC3)ccc21`: the inhibition was -26.5%. For `Cc1cccc2sc(N(CCCN(C)C)C(=O)c3ccc(S(=O)(=O)N4CCc5ccccc5C4)cc3)nc12`, the inhibition is 13%. In the case of `O=C(NC(CO)c1ccccc1)c1ccco1` (configuration not stated) it was 3%. In the case of `C=C1C(=O)O[C@H]2[C@H]1[C@@H](O)CC(=C)[C@@H]1CC(=O)[C@@H](C)[C@H]21` it was 9.7%; in that of `O=C1CCCCN1CCC(=O)N1CCCC(N2CCN(c3ccccc3)CC2)C1` (configuration not stated), -1%; in that of `O=C(Nc1ccc(C(=O)N2CCOCC2)cc1)Nc1cccc(Cl)c1`, -21.7%. In the case of `S=C(Nc1ccc(Nc2ccccc2)cc1)Nc1ccccn1` it was 74.1% (active).

As to `CC(=C/c1ccc(C(C)C)cc1)/C=N/NC(=O)CSc1ccccn1`, the inhibition was -42.7%. The same measure for `CCOC(=O)C1=C(CC)Nc2ccccc2N=C1NC(=O)c1oc2ccccc2c1C`: 56.6% (active). In the case of `CCOC(=O)c1ccc(N=c2sc(C(=O)OC)cc(=O)n2Cc2ccc3c(c2)OCO3)cc1` it was 22.1%. For the molecule `Cc1ccc(-c2nc(NCc3ccco3)n(S(C)(=O)=O)n2)cc1`, the inhibition was -21.9%.

Take `COCCn1c(C)cc(C(=O)COC(=O)c2ccc[nH]c2=O)c1C`: the inhibition was 50.7%. In the case of `Cc1c(CN(C)Cc2cn(C)nc2-c2ccccc2F)[nH]c2ccccc12` it was -13.2%.

On to `CC(=O)Nc1ccc(NC(=O)c2ccc(CN3CCc4ccccc4C3)cc2)cc1`, for which the inhibition is 21.2%. In the case of `N#C/C(=C(/O)c1ccc(F)cc1)c1nc2ccccc2s1`, the inhibition is 61.2% (active).

For `Cc1nn(CC(=O)c2ccc(Cl)s2)c(C)c1[N+](=O)[O-]`, the inhibition was -20.3%. On to `CNC(=S)N(CCc1c(C)[nH]c2ccc(Cl)cc12)Cc1cccnc1`, for which the inhibition was 46.2% (active).

In the case of `CC1=CC(C)(C)Nc2ccc(OC(=O)c3cccnc3)cc21`, the inhibition is 34.3%. In the case of `Cc1ccccc1NC(=O)CC1c2ccccc2CC(C)(C)N1C` (configuration not stated) it was -25.6%. In the case of `C=CCOc1c(CNC2CCCC2)cc(Cl)cc1OC` it was -19.3%; in that of `O=[N+]([O-])c1ccc(-c2ccc(/C=N/Nc3nc(N4CCCC4)nc(N4CCCC4)n3)o2)cc1`, -26.6%; in that of `CC1Cc2ccccc2N1CC(=O)NC(=O)NCc1ccco1` (configuration not stated), -5.2%.

With `COc1ccc(-c2csc(N3CCC(c4ccccc4)C3)n2)cc1` (configuration not stated), the inhibition is 26.8%. The same measure for `CC(C)OCCCNC(=O)c1cc(-c2cccnc2)nc2ccccc12`: -6.7%; for `CC(NS(=O)(=O)c1ccc2[nH]c(=O)c(=O)[nH]c2c1)C(=O)O` (configuration not stated): -25.3%. The same measure for `CNC(=O)NC(=O)COC(=O)CCCOc1ccc(OC)cc1`: 4.1%; for `COC(=O)c1sccc1NC(=O)/C=C/C(=O)O`: -34.3%; for `Cc1ccc2nc(N3CCN(S(=O)(=O)c4ccc(C)c(Cl)c4)CC3)c(C#N)cc2c1`: -0.6%. As to `COc1ccc(C(=O)NNC(=S)NC(=O)c2ccc(Br)o2)cc1OC`, the inhibition was 37.6% (active). The same measure for `Cc1ccsc1C=Nc1ccc(O)cc1`: 27.4%; for `CC(C)[C@@H]1COC(c2cccc(C3=N[C@H](C(C)C)CO3)n2)=N1`: 11.3%. As for `Clc1ccccc1-c1ccc(CN2CCN(c3ccccc3)CC2)o1`, the inhibition is 7.9%.
